Screen size: about 5,500 compounds; about 2,000 (36%) were called active. About 18% were inconclusive and are not listed. Rule as the data show it: active = normalized growth mostly below about 0.91 (no sharp cut-off); inconclusive = no clear call, values can overlap the other calls; inactive = mostly above about 0.92. The list shows a part of the results.
Assay: chemical genetic growth profiling, strain panel (AID 1159580);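 also: tested at 20 µM; growth read once vehicle control cultures reached saturation at 30 °C; 1 = growth at the plate median or of vehicle wells; lower values mean less growth of the strain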
Conditions: S. cerevisiae deletion strains, growth OD

Measured: normalized growth

CC(C)=CCC/C(C)=C/CC/C(C)=C/CSc1ccccc1C(=O)O
inactive: locus YAL013W, strain DEP1, hits give low values 0.944 | locus YAL040C, strain CLN3, hits give low values 1.04 | locus YDR363W, strain ESC2, hits give low values 0.896 | locus YER002W, strain NOP16, hits give low values 0.958 | locus YGR078C, strain PAC10, hits give low values 0.928 | locus YNL175C, strain NOP13, hits give low values 0.956 | locus YNL197C, strain WHI3, hits give low values 0.965 | locus YNL224C, strain SQS1, hits give low values 0.974
active: locus YCL061C, strain MRC1 (second series), hits give low values 0.938 | locus YGR229C, strain SMI1, hits give low values 0.742 | locus YOR083W, strain WHI5 (second series), hits give low values 0.855

CC(=O)OC/C=C(\C)CC/C=C(\C)CC/C=C(\C)CC/C=C(\C)CC/C=C(\C)CC/C=C(\C)CC/C=C(\C)CC/C=C(\C)CCC=C(C)C
inactive: locus YAL021C, strain ccr4, hits give low values 0.991 | locus YAL026C, strain drs2, hits give low values 0.973 | locus YAL030W, strain snc1, hits give low values 0.977 | locus YBL061C, strain skt5, hits give low values 0.981 | locus YBR009C, strain hhf1, hits give low values 0.98 | locus YBR023C, strain chs3, hits give low values 0.991 | locus YBR171W, strain sec66, hits give low values 0.98 | locus YBR231C, strain swc5, hits give low values 0.992 | locus YBR279W, strain paf1, hits give low values 0.987 | locus YCL011C, strain gbp2, hits give low values 0.959 | locus YCL016C, strain dcc1, hits give low values 0.981 | locus YCL061C, strain MRC1, hits give low values 0.997 | locus YCL069W, strain vba3, hits give low values 1 | locus YCR088W, strain abp1, hits give low values 0.995 | locus YDL005C, strain med2, hits give low values 0.976 | locus YDL040C, strain nat1, hits give low values 0.998 | locus YDR001C, strain nth1, hits give low values 0.966 | locus YDR069C, strain doa4, hits give low values 0.978 | locus YDR137W, strain rgp1, hits give low values 0.984 | locus YDR159W, strain sac3, hits give low values 1.02 | locus YDR195W, strain ref2 0.984 | locus YDR297W, strain sur2, hits give low values 0.993 | locus YDR334W, strain swr1, hits give low values 0.943 | locus YDR335W, strain msn5, hits give low values 0.982 | locus YDR392W, strain spt3, hits give low values 0.976 | locus YEL003W, strain gim4, hits give low values 0.98 | locus YEL037C, strain rad23, hits give low values 0.976 | locus YEL061C, strain CIN8 (second series), hits give low values 0.973 | locus YER015W, strain faa2, hits give low values 0.971 | locus YER016W, strain bim1, hits give low values 0.99 | locus YER111C, strain swi4, hits give low values 0.984 | locus YER155C, strain BEM2 (second series), hits give low values 1 | locus YFR010W, strain ubp6, hits give low values 0.967 | locus YGL167C, strain pmr1, hits give low values 0.981 | locus YGL173C, strain kem1, hits give low values 0.974 | locus YGL227W, strain vid30, hits give low values 0.987 | locus YGL240W, strain doc1, hits give low values 1.01 | locus YGL253W, strain hxk2, hits give low values 0.964 | locus YHR013C, strain ard1, hits give low values 0.969 | locus YHR027C, strain rpn1, hits give low values 0.974 | locus YHR030C, strain SLT2, hits give low values 1.04 | locus YHR079C, strain IRE1, hits give low values 1.04 | locus YHR142W, strain chs7, hits give low values 0.917 | locus YJL092W, strain hpr5, hits give low values 0.985 | locus YJL095W, strain BCK1 (second series), hits give low values 0.987 | locus YJL095W, strain BCK1, hits give low values 1.02 | locus YJL115W, strain asf1, hits give low values 0.951 | locus YJL129C, strain trk1, hits give low values 0.931 | locus YJL154C, strain vps35, hits give low values 0.971 | locus YJL164C, strain tpk1, hits give low values 0.976 | locus YJL166W, strain qcr8, hits give low values 0.99 | locus YJL187C, strain SWE1, hits give low values 0.986 | locus YJR066W, strain TOR1, hits give low values 1.01 | locus YKL160W, strain elf1, hits give low values 0.98 | locus YKR026C, strain gcn3, hits give low values 0.988 | locus YKR091W, strain srl3, hits give low values 0.984 | locus YLL001W, strain dnm1, hits give low values 0.968 | locus YLL026W, hits give low values 0.974 | locus YLL041C, strain sdh2, hits give low values 0.991 | locus YLR027C, strain aat2, hits give low values 0.997 | locus YLR113W, strain HOG1, hits give low values 0.991 | locus YLR221C, strain rsa3, hits give low values 0.942 | locus YLR258W, strain gsy2, hits give low values 0.997 | locus YLR262C, strain YPT6 (second series), hits give low values 0.996 | locus YLR320W, strain mms22, hits give low values 0.991 | locus YLR342W, strain FKS1, hits give low values 0.99 | locus YLR357W, strain rsc2, hits give low values 0.987 | locus YLR370C, strain arc18, hits give low values 0.994 | locus YLR384C, strain iki3, hits give low values 0.985 | locus YML120C, strain ndi1, hits give low values 0.977 | locus YMR058W, strain fet3, hits give low values 0.984 | locus YMR125W, strain sto1, hits give low values 0.939 | locus YMR129W, hits give low values 0.982 | locus YMR205C, strain PFK2, hits give low values 0.958 | locus YMR231W, strain pep5, hits give low values 0.989 | locus YNL071W, strain lat1, hits give low values 0.987 | locus YNL183C, strain NPR1, hits give low values 1.01 | locus YNL209W, strain ssb2, hits give low values 1 | locus YNL248C, strain rpa49, hits give low values 0.964 | locus YNL322C, strain KRE1 (second series), hits give low values 0.97 | locus YNR049C, strain mso1, hits give low values 0.975 | locus YOR001W, strain rrp6, hits give low values 1 | locus YOR070C, strain gyp1, hits give low values 0.984 | locus YOR080W, strain dia2, hits give low values 0.978 | locus YOR083W, strain WHI5, hits give low values 0.97 | locus YOR106W, strain vam3, hits give low values 0.909 | locus YOR231W, strain MKK1, hits give low values 1.02 | locus YOR265W, strain rbl2, hits give low values 0.996 | locus YOR270C, strain vph1, hits give low values 0.879 | locus YOR290C, strain snf2, hits give low values 0.941 | locus YPL051W, strain arl3, hits give low values 1 | locus YPL078C, strain atp4, hits give low values 0.977 | locus YPL106C, strain sse1, hits give low values 0.997 | locus YPL240C, strain hsp82, hits give low values 0.968 | locus YPL256C, strain CLN2, hits give low values 1.02

Reference: PubChem BioAssay AID1159580 (chemical genetic matrix, 2015)
